Shown are actives, neighbours in structure and some others; about 0.87% of the full set was active somewhere.
GCN5L2 inh-1 = inhibitors of human GCN5L2 histone acetyltransferase | Q92830 | Potency, µM (top dose mostly 58.9 µM), without a hit: at the highest dose activity change, negative = inhibition, actives largely listed as inhibitors | AID 504327 | GCN5L2 HAT assay, ThioGlo1 CoA-SH fluorescence | actives 0.21% (n = 390,000); also: potency is read from the fitted curve at half-maximal effect; % is scaled to controls: 0 for no effect and ±100 for the full control effect
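GCN5L2 (20nM final) in 50mM HEPES, 0.1mM EDTA pH 7.5, 0.01% Tween-20 was preincubated 15 min at room temperature with compound, then given ThioGlo1 (50uM), H3(1-25) peptide (75uM) and acetyl-CoA (70uM); CoA-thiol fluorescence (Ex340/Em540) was read at 0 and 20 min.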
RECQ1 inh-1 = inhibitors of human RECQ1 DNA helicase; P46063; RECQ1 DNA unwinding, red fluorescence kinetic read; Potency, µM (series often up to 57.3 µM), for the others: at the top dose activity, negative = inhibition, usual class: inhibitors; actives 0.54% (n = 240,000); AID 2549;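 also: potency is read from the fitted curve at half-maximal effect; plate controls were vehicle for no effect and no enzyme for full effect; nearly all actives have a fitted effect of over 30% in size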
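50 nM RECQ1T1 preincubated 15 min with compound in Tris pH 8.0 buffer with MgCl2, DTT, Tween-20 and 2.5 ug/ml poly(dI-dC); started with 200 nM TAMRA/BHQ-2 forked duplex and 2 mM ATP. Unwinding read as fluorescence (525/598 nm), two reads 2 h apart.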
APE1 inh-1 = blocks human APE1 abasic DNA cleavage. actives 0.35% (n = 350,000). AID 2517. recombinant APE1, TAMRA/BHQ-2 abasic DNA cleavage fluorescence. Potency, µM (highest dose often 65.8 µM), without a hit: at the top dose activity change, negative = inhibition, usual class: inhibitors;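 also: potency is read from the fitted curve at half-maximal effect; plate controls were vehicle for no effect and reference inhibitor for full effect; nearly all actives have a fitted effect of over 55% in size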
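Endonuclease cleavage of a quenched abasic-site DNA duplex (50 nM) by APE1 (0.75 nM) was tracked by TAMRA dequenching. Compounds were preincubated with enzyme 15 min at room temperature; data normalized to buffer-only and DMSO wells plus NSC13755 control.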
TDP1 inh = TDP1 (human) enzyme inhibition; recombinant TDP1, AlphaScreen DNA substrate cleavage; Potency, µM (series often up to 130 µM), for the others: top-dose activity change, negative = inhibition, usual class: inhibitors; Q9NUW8; actives 0.28% (n = 350,000); AID 485290; also: potency is read from the fitted curve at half-maximal effect; % is scaled to controls: 0 for no effect and ±100 for the full control effect; nearly all actives have a fitted effect of over 40% in size
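Compounds were preincubated with Tdp1 (1 nM final) for 15 min at room temperature before substrate (15 nM final) started a 5 min reaction; beads (10 ug/ml final) were then added for 10 min before AlphaScreen detection.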
BLM inh-1 = Bloom syndrome helicase (human) inhibition; P54132; recombinant BLM DNA unwinding, fluorescence dequenching; Potency, µM (series often up to 56.1 µM), for inactives: top-dose activity change, negative = inhibition, usual class: inhibitors; actives 0.2% (n = 350,000); AID 2528;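 also: potency is read from the fitted curve at half-maximal effect; plate controls were vehicle for no effect and no enzyme for full effect; nearly all actives have a fitted effect of over 35% in size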
Target sequence (P54132 whole entry, looked up): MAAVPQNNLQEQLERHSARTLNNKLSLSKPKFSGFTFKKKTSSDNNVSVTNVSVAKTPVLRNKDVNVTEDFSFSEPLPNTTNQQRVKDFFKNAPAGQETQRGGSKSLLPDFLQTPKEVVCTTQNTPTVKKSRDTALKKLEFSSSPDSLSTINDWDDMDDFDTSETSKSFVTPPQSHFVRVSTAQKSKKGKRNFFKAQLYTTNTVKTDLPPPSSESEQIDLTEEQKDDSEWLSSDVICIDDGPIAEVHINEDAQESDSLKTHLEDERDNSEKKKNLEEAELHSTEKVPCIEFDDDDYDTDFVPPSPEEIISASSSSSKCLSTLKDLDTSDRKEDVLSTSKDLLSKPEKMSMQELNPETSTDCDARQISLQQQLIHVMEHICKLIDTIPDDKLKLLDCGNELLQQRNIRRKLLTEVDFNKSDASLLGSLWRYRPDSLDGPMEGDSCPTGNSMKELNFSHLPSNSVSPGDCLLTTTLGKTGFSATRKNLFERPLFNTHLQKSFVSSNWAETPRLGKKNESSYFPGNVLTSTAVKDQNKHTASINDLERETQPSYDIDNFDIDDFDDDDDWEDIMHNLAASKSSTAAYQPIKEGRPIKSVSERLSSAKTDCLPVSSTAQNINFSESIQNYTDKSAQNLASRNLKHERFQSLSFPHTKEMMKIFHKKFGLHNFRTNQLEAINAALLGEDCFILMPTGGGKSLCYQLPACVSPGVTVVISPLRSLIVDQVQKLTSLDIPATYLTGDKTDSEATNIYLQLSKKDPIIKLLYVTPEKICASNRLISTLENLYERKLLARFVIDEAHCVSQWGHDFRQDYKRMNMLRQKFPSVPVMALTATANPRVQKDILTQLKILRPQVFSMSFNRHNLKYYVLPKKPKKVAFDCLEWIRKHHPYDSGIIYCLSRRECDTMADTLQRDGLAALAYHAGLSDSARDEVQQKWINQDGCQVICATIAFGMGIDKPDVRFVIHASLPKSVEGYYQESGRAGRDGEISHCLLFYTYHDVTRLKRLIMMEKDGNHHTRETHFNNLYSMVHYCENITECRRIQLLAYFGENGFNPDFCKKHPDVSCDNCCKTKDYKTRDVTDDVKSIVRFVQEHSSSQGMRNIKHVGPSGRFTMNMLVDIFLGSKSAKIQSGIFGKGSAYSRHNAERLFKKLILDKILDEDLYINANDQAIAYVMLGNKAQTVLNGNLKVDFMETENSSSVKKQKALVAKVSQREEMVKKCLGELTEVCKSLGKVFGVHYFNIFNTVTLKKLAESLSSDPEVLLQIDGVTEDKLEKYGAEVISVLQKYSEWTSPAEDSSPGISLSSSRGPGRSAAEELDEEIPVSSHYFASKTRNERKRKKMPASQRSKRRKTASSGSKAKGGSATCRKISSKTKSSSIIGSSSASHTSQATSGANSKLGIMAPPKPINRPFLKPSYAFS
RGS4 inh = inhibitors of human regulator of G protein signaling 4; P49798; Transcreener GDP fluorescence polarization, RGS4-accelerated GTP hydrolysis; Potency, µM (top dose mostly 114 µM), for the others: at the top dose activity change, negative = inhibition, most hits filed as inhibitors; actives 0.039% (n = 390,000); AID 504845; also: potency is read from the fitted curve at half-maximal effect; % is scaled to controls: 0 for no effect and ±100 for the full control effect; nearly all actives have a fitted effect of over 75% in size
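MLSMR compounds (23 nl, pin-transferred) preincubated 10 min at room temperature with a 500nM (2x) first reagent, then RGS4 at 900nM (2x) plus Transcreener GDP mix added; fluorescence polarization (620/688 nm) read before and after 90 min at 30 °C.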
DNA dye displace = displaces fluorescent dye from DNA, flagging APE1 artifacts; DNA fluorescent dye displacement counterscreen, fluorescence; shares compounds with APE1 inh-1; actives 7% (n = 480); Potency, µM (titrated, usually from 28.5 µM), for inactives: top-dose activity change, negative = inhibition, hits mostly inhibitors;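 also: loss of thiazole orange fluorescence as the dye is displaced from duplex DNA; potency is read from the fitted curve at half-maximal effect; 0% = ThO with dsDNA and no compound and -100% = ThO without dsDNA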
Endo IV inh = Endo IV (E. coli) inhibition counter-screen. shares compounds with APE1 inh-1. E. coli Endo IV, fluorogenic AP-site DNA cleavage. Potency, µM (top dose mostly 27.1 µM), without a hit: top-dose activity change, negative = inhibition, usual class: inhibitors. actives 4% (n = 560);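 also: potency is read from the fitted curve at half-maximal effect; plate controls were uninhibited enzyme wells for no effect and no enzyme buffer wells for full effect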
APE1 inh-2 = APE1 (human) endonuclease inhibition, confirmation; purified APE1, fluorogenic abasic-site DNA cleavage; Potency, µM (top dose mostly 57.1 µM), without a hit: at the highest dose activity change, negative = inhibition, hits mostly inhibitors; actives 44% (n = 750); shares compounds with APE1 inh-1; also: potency is read from the fitted curve at half-maximal effect; % is scaled to controls: 0 for no effect and ±100 for the full control effect; nearly all actives have a fitted effect of over 30% in size
APE1 FP inh = displaces DNA from human APE1 in FP assay | Potency, µM (highest dose often 28.5 µM), for inactives: at the highest dose activity, negative = inhibition, hits mostly inhibitors | APE1 binding to TAMRA-labelled double-stranded DNA, fluorescence polarization displacement | actives 7% (n = 480) | shares compounds with APE1 inh-1; also: potency is read from the fitted curve at half-maximal effect; % is scaled to controls: 0 for no effect and ±100 for the full control effect
BLM inh-2 = BLM (human) helicase inhibition, confirmation | shares compounds with BLM inh-1 | actives 40% (n = 220) | BLM DNA unwinding, fluorescence quenching, biochemical | Potency, µM, without a hit: max response, negative = inhibition, actives largely listed as inhibitors;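 also: strand separation dequenches TAMRA so unwinding raises red fluorescence; potency is read from the fitted curve at half-maximal effect; series mostly up to about 69 µM; % is scaled to controls: 0 for no effect and ±100 for the full control effect; nearly all actives have a fitted effect of over 45% in size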
RECQ1 conf = confirmation of human RECQ1 helicase inhibitors; RECQ1 helicase DNA unwinding, fluorescence; shares compounds with RECQ1 inh-1; Potency, µM (titrated, usually from 229 µM), for inactives: at the highest dose activity change, negative = inhibition, hits mostly inhibitors; actives 28% (n = 610); AID 2708; also: potency is read from the fitted curve at half-maximal effect; % is scaled to controls: 0 for no effect and ±100 for the full control effect; nearly all actives have a fitted effect of over 45% in size
RECQ1 ADP FP = ADP displacement flagged in RECQ1 inhibitor counter-screen | Potency, µM (doses to about 228 µM), without a hit: at the highest dose activity change, negative = inhibition, most hits filed as inhibitors | shares compounds with RECQ1 inh-1 | ADP fluorescence polarization displacement counterscreen | actives 27% (n = 530); also: potency is read from the fitted curve at half-maximal effect; % is scaled to controls: 0 for no effect and ±100 for the full control effect; nearly all actives have a fitted effect of over 45% in size
RECQ1 inh-2 = blocks human RECQ1 DNA unwinding | shares compounds with RECQ1 inh-1 | recombinant RECQ1 DNA unwinding, red fluorescence | Potency, µM (series often up to 119 µM), without a hit: top-dose activity, negative = inhibition, actives largely listed as inhibitors | actives 15% (n = 1,100) | AID 504841; also: potency is read from the fitted curve at half-maximal effect; % is scaled to controls: 0 for no effect and ±100 for the full control effect; nearly all actives have a fitted effect of over 50% in size
GCN5L2 inh-2 = human KAT2A HAT inhibition, hit confirmation; Potency, µM, usual class: inhibitors; GCN5L2 HAT, ThioGlo1 CoA fluorescence, 20 min; actives 70% (n = 140); shares compounds with GCN5L2 inh-1
* = called active by the depositor; i = inactive; ? = inconclusive; nt = no result given; [ ] = dose if it differs, or a comment. Calls follow the shape of the dose curve; as a rule, active = well fitted curve in the direction sought with a large enough effect; inconclusive = small, poorly fitted or top-dose-only effect, or another doubt; inactive = no such curve, though single readings can be large; an effect the other way counts as inactive or inconclusive.

SMILES | GCN5L2 inh-1 | RECQ1 inh-1 | APE1 inh-1 | TDP1 inh | BLM inh-1 | RGS4 inh | DNA dye displace | Endo IV inh | APE1 inh-2 | APE1 FP inh | RECQ1 conf | RECQ1 ADP FP | others
CC1=Nc2ccccc2/C1=C\c1nc(-c2ccc(F)cc2)oc1O | -6%[0.501 µM] | ? | 9% | 2% | -19% | -30% | nt | nt | nt | nt | nt | nt | RECQ1 inh-2=?
O=C(O)Cc1ccc(C(=O)CSc2ccccc2)s1 | -24% | ? | ? | nt | -30% | -28% | -3% | 7% | ? | 8% | nt | nt | RECQ1 inh-2=13%
O=C1SC(SCc2ccccc2)=N/C1=C\c1ccco1 | nt | ? | ? | -7% | -5% | ? | ? | -10% | ? | 5% | nt | nt | RECQ1 inh-2=?
COc1cccc2cc(C(=O)N(Cc3cccs3)Cc3cccs3)c(=O)oc12 | nt | nt | nt | 1% | nt | 6% | nt | nt | nt | nt | nt | nt
CC(C)[C@H](NC(=O)[C@@H]1CSSC[C@H](NC(=O)[C@H](CC(=O)O)NC(=O)[C@H](C)NC(=O)[C@@H](NC(=O)CNC(=O)[C@H](C)N)[C@@H](C)O)C(=O)N[C@@H](Cc2ccccc2)C(=O)N[C@@H](Cc2c[nH]c3ccccc23)C(=O)N[C@@H](CCCCN)C(=O)N[C@@H](Cc2ccc(O)cc2)C(=O)N1)C(=O)O | 42% | -19% | -2% | 4% | 3% | nt | nt | nt | nt | nt | nt | nt
O=C1c2ccccc2C(=O)N1/N=C/c1ccc(O)c(O)c1O | -15% | 6.3µM* | 0.71µM* | ? | -24% | ? | -10% | 73% | ? | 4% | ? | 35µM*
C=C(C)C(=O)Nc1cccc(C2=NOC3(C2)C[C@@H](C(N)=O)N(C(=O)c2ccc(OC)cc2)C3)c1 (stereo partly drawn) | 4% | 7.9µM* | ? | 11µM* | -7% | -10% | nt | nt | ? | nt | 25µM* | 35µM*
O=C(O)/C=C/c1ccc(O)c(O)c1 | 1% | -6% | ? | -2% | -10% | -1%[56.9 µM] | -3%[57.1 µM] | 204%[57.1 µM] | ? | 5%[57.1 µM] | nt | nt
CC1=C(/C=C/C(C)=C\C=C\C(C)=C\C(=O)O)C(C)(C)CCC1 | 6% | 7% | -2% | 11% | 3% | 90%[56.9 µM] | nt | nt | nt | nt | nt | nt
CCCSC1=N/C(=C\C=C\c2ccco2)C(=O)S1 | -23% | 7.9µM* | 4µM* | nt | 20µM* | ? | -3% | 18% | ? | ? | 32µM* | 13µM* | RECQ1 inh-2=?
O=C(COC(=O)c1cc2c(s1)CCC2)Nc1ccc(F)cc1 | ? | 22µM* | 16µM* | 35µM* | 16µM* | -29% | ? | 7% | 10µM* | ? | nt | nt | BLM inh-2=?;RECQ1 inh-2=?
CCCc1cc(F)c(S(=O)(=O)N2CCN(S(=O)(=O)c3ccc4c(c3)OCCO4)CC2)cc1F | nt | nt | nt | 0% | nt | nt | nt | nt | nt | nt | nt | nt
COc1cc(Br)c(CCNC(=O)c2ccco2)cc1OC | -15% | ? | 20% | -13% | -2% | -7% | nt | nt | nt | nt | nt | nt | RECQ1 inh-2=-8%
COc1ccc(N2Cc3cccc(C(=O)O)c3C2=O)cc1 | ? | 14µM* | 13µM* | 8.9µM* | 16µM* | -6% | 4% | -1% | 4µM* | ? | 25µM* | -32%[91.9 µM] | BLM inh-2=16µM*;RECQ1 inh-2=4.5µM*
Nc1ccc(Nc2ccccc2)c(S(=O)(=O)O)c1 | -17% | ? | 14µM* | 56µM* | 0% | ? | ? | 15% | ? | ? | nt | nt | RECQ1 inh-2=?
O=C(Nc1ccc2nc(-c3ccco3)c(-c3ccco3)nc2c1)NC1CC1 | 8.9µM* | 10µM* | 7.1µM* | 3.2µM* | 6.3µM* | ? | ? | 0% | 7.9µM* | ? | nt | nt | GCN5L2 inh-2=20*
CC1=[N+](C)c2ccc3ccccc3c2C1(C)C | 1% | 3.5µM* | 14µM* | 13% | -9% | -113% | 1% | ? | ? | 58% | 7.9µM* | 2.8µM* | RECQ1 inh-2=22µM*
C[C@H]1[C@H](C)CC[C@]2(C=O)CC[C@]3(C)C(=CC[C@@H]4[C@@]5(C)C[C@@H](O)[C@H](O)[C@@](C)(CO)[C@@H]5CC[C@]43C)[C@H]12 | 7% | 6% | -10% | 12% | -5% | nt | nt | nt | nt | nt | nt | nt

From PubChem BioAssay
